According to the supplement of paper PMC13380429:
Counter-ions that a name gives are not always drawn.

System: Vero E6 infected with SARS-CoV-2
Assay: inhibition of SARS-CoV-2 cytopathic effect; higher = more antiviral protection, active = above 15
Details: 833.33 nM; 48 h

Compound	inhibition of SARS-CoV-2 cytopathic effect
N[C@@H]1CCN(c2cccnc2)C1	2.41% (inactive)
O=C1c2ccccc2-c2n[nH]c3cccc1c23 [pyrazolanthrone]	-1.07% (inactive)
CCC(=O)O[C@H]1CC[C@H]2[C@@H]3CCC4=CC(=O)CC[C@]4(C)[C@H]3CC[C@]12C	-13.3% (inactive)
N[C@@H](CSCCCO)C(=O)O [fudosteine]	1.15% (inactive)
CC(C)(Cc1c[nH]c2ccc(Cl)cc12)NCCOc1ccccc1OCC1CC1	-2.24% (inactive)
Cc1cccc(C)c1NC(=O)c1ccccc1C(=O)O [ftaxilide]	0.63% (inactive)
CO[C@H]1/C=C/O[C@@]2(C)Oc3c(C)c(O)c4c(O)c(c(/C=N/N5CCN(C)CC5)c(O)c4c3C2=O)NC(=O)/C(C)=C\C=C\[C@H](C)[C@H](O)[C@@H](C)[C@@H](O)[C@@H](C)[C@H](OC(C)=O)[C@@H]1C [rifampin]	-3.32% (inactive)
CCN(CC)Cc1ccc(C(=O)N(CCc2ccccc2OC)[C@@H]2CCNC2)cc1	-1.07% (inactive)
CCc1cc(Cl)c(OC)c(C(=O)NC[C@@H]2CCCN2CC)c1O [eticlopride]	0.92% (inactive)
C=C(C)[C@@H]1CC[C@]2(C(=O)O)CC[C@]3(C)[C@H](CC[C@@H]4[C@@]5(C)CC[C@H](O)C(C)(C)[C@@H]5CC[C@]43C)[C@@H]12 [betulinic-acid]	0.38% (inactive)
CC/C(=C(\c1ccc(O)cc1)c1ccc(OCCNC)cc1)c1ccccc1 [Endoxifen HCl]	-0.77% (inactive)
O=P1(N(CCCl)CCCl)NCCCO1 (stereo not given) [cyclophosphamide]	-1.65% (inactive)
NCCc1c[nH]c2ccc(O)cc12 [serotonin]	2.28% (inactive)
C[C@H]1c2cccc(O)c2C(=O)C2=C(O)[C@]3(O)C(=O)C(C(N)=O)=C(O)[C@@H](N(C)C)[C@@H]3[C@@H](O)[C@@H]21 [doxycycline]	0.08% (inactive)
N=C(NCc1ccc(Cl)cc1)SCCCc1c[nH]cn1 [clobenpropit]	1.78% (inactive)
CCn1nc(C)c2c1C(c1ccccc1)=NCC(=O)N2 [ripazepam]	-0.98% (inactive)
COc1cc(CCc2cc(NC(=O)c3ccc(N4CC(C)NC(C)C4)cc3)n[nH]2)cc(OC)c1 (stereo not given)	-1.56% (inactive)
CCOC(=O)CCC(=O)O[C@H]1[C@H](O[C@@H]2[C@@H](C)[C@H](O[C@H]3C[C@@](C)(OC)[C@@H](O)[C@H](C)O3)[C@@H](C)C(=O)O[C@H](CC)[C@@](C)(O)[C@H](O)[C@@H](C)C(=O)[C@H](C)C[C@@]2(C)O)O[C@H](C)C[C@@H]1N(C)C [erythromycin-ethylsuccinate]	0.29% (inactive)
COc1ccc(-c2ccc3cc(C(=O)O)ccc3c2)cc1C12CC3CC(CC(C3)C1)C2 [adapalene]	2.31% (inactive)
C=C1C[C@@]2(O)O[C@@]3(C[C@H]2C(C)C)[C@@H](C)CC[C@@H]13 [curcumol]	0.52% (inactive)

Compound	inhibition of SARS-CoV-2 cytopathic effect
O=C(O)CN1C(=O)c2cccc3cccc(c23)C1=O [alrestatin]	4.81% (inactive)
CCCCOc1ccc(-c2cncc(C(=O)NCc3cccnc3N3CCOCC3)c2)cc1Cl	-1.43% (inactive)
O=C(c1cccc(Br)c1)N1CCC(N2CCCC2)CC1	2.16% (inactive)
CC[C@H]1[C@@H](O)[C@@H]2[C@H](CC[C@]3(C)[C@@H]([C@H](C)CCC(=O)O)CC[C@@H]23)[C@@]2(C)CC[C@@H](O)C[C@@H]12 [obeticholic-acid]	2.73% (inactive)
CC(C)(C#N)c1ccc(N2C(=O)OCc3cnc4ccc(-c5cnc6ccccc6c5)cc4c32)cc1	2.93% (inactive)
c1cc(-c2cnn3cc(-c4ccc(N5CCNCC5)cc4)cnc23)c2cccnc2c1	-2.22% (inactive)
c1ccc(N2CCN(CCCOc3ccc4c(c3)OCO4)CC2)cc1	-3.5% (inactive)
CC(C)(C)NCC(O)c1cc(Br)no1 (stereo not given) [broxaterol]	-0.44% (inactive)
Nc1nc(=O)n([C@H]2C[C@H](O)[C@@H](CO)O2)cc1Cl [cytochlor]	1.92% (inactive)
COc1cc(OC)c(C(=O)CCCN2CCCC2)c(OC)c1 [buflomedil]	3.26% (inactive)
CCCCCCCCC(=O)N[C@H](CN1CCCC1)[C@H](O)c1ccc2c(c1)OCCO2	1.06% (inactive)
O=C(O)C(F)(F)C(F)(F)C(F)(F)C(F)(F)C(F)(F)C(F)(F)C(F)(F)F [ammonium-perfluorocaprylate]	-0.2% (inactive)
Fc1ccc2c(CCNCc3cccc(OCC(F)(F)C(F)F)c3)c[nH]c2c1 [idalopirdine]	-0.82% (inactive)
C=CC[C@]1(O)CC[C@H]2[C@@H]3CCC4=CCCC[C@@H]4[C@H]3CC[C@@]21C [allylestrenol]	1.07% (inactive)
CSc1ccc(OCc2ncc([N+](=O)[O-])n2C)cc1 [fexinidazole]	-3.53% (inactive)
c1cc(OCCN2CCCCC2)cc(-c2n[nH]c3ccc(-c4nnc[nH]4)cc23)c1	3.62% (inactive)
CCCC(=O)C1(c2ccccc2)CCN(C(=O)[C@@H](Cc2ccc(OC)cc2)NC(=O)[C@@H](N)Cc2cncn2C)CC1	-1.38% (inactive)
COc1ccc2c(c1)c(CC(=O)N1CCOCC1)c(C)n2C(=O)c1ccc(Cl)cc1	-0.58% (inactive)
N#CC(Cc1ccc(O)cc1)c1ccc(O)cc1 (stereo not given) [diarylpropionitrile]	-3.56% (inactive)
OC[C@H]1O[C@H](O[C@H]2O[C@H](CO)[C@@H](O)[C@H](O)[C@H]2O)[C@H](O)[C@@H](O)[C@@H]1O [cabaletta]	3.33% (inactive)
